Data taken from article PMC7862700, “An all-to-all approach to the identification of sequence-specific readers for epigenetic DNA modifications on cytosine”.

What was measured:
Assay in all cases: DAPPL (digital affinity profiling via proximity ligation, sequencing); 10 mM Tris-HCl pH 7.5, 50 mM NaCl, 1 mM DTT, 4% glycerol, room temperature, 30 min; GST-TFs on glutathione beads, 16-mer random dsDNA library, 0.1% formaldehyde crosslink after washing; high values mean tight binding
Conditions in all cases: protein: recombinant; tags: N-terminal GST; dsDNA, one strand shown
FEV = biological target: T1, FEV (Homo sapiens, UniProt Q99581 1-238)
T1 sequence: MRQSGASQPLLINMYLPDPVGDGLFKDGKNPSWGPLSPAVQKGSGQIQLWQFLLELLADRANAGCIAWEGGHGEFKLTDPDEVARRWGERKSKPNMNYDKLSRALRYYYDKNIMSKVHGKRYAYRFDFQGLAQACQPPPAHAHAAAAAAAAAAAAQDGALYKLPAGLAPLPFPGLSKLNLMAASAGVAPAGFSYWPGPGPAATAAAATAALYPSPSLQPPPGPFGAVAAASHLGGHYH
Summary of the method: (§1)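 After expression in yeast as GST fusions, human transcription factors were bound to glutathione beads, DNA-barcoded and mixed with a tag-only sample. The pools were incubated with 200 nmole of a 16-mer random double-stranded DNA library in Tris/NaCl/DTT/glycerol buffer (30 min, room temperature), washed and crosslinked with 0.1% formaldehyde. Proximity ligation with BsaI/T4 ligase ran for 1 h at 37 °C, before PCR amplification and sequencing on an Illumina NextSeq500. Binding signal is a hexamer's read frequency for a factor divided by its frequency for the tag-only sample.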

ETV5 = ETV5 (Homo sapiens, UniProt P41161 1-510)
Summary of the method: as §1

SPIC = biological target: T2, SPIC (Homo sapiens, UniProt Q8N5J4 1-248)
T2 sequence: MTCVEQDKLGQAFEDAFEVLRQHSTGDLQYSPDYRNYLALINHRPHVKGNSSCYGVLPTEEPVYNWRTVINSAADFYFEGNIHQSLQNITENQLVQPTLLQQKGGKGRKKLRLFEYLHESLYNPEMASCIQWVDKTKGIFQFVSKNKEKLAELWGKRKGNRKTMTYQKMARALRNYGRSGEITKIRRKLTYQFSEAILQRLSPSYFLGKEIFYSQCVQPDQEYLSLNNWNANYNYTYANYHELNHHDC
Summary of the method: as §1

ELF4 = ELF4 (Homo sapiens, UniProt Q99607 1-663)
Summary of the method: as §1

ELK4 = biological target: T3, ELK4 (Homo sapiens, UniProt P28324-2 1-405)
T3 sequence: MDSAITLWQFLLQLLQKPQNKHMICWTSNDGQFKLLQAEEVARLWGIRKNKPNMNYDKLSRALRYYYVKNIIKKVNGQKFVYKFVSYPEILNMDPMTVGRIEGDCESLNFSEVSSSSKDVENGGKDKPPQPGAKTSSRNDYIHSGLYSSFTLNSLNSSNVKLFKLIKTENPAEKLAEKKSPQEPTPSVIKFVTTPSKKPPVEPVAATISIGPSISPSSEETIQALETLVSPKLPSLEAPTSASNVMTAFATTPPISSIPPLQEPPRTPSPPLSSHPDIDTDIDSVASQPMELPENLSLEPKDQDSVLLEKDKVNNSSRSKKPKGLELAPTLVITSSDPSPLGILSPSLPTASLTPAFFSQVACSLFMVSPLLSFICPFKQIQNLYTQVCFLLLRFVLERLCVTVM
Summary of the method: as §1

ETV2 = biological target: T4, ETV2 (Homo sapiens, UniProt O00321 1-342)
T4 sequence: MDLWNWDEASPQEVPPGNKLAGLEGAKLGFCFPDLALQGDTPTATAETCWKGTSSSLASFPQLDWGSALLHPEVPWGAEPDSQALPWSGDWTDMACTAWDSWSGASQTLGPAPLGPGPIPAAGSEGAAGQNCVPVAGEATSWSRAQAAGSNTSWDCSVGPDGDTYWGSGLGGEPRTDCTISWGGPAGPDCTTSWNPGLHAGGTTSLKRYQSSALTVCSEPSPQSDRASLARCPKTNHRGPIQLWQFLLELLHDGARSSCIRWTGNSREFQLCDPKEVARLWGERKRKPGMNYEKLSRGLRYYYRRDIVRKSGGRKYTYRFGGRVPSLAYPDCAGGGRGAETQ
Summary of the method: as §1

ELF3 = biological target: T5, ELF3 (Homo sapiens, UniProt P78545 1-371)
T5 sequence: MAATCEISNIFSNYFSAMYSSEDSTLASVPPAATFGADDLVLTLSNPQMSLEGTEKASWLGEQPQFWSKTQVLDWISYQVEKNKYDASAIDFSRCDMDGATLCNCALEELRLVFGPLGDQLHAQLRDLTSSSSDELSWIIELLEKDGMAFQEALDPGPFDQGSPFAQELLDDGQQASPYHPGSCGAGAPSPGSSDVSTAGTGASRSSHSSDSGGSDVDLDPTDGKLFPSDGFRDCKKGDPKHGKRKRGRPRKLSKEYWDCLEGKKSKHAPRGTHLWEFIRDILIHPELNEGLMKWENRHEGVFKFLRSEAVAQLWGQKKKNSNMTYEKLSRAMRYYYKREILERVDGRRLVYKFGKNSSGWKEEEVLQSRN
Summary of the method: as §1

ETV1 = ETV1 (Homo sapiens, UniProt P50549 1-477)
Summary of the method: as §1

ERF = biological target: T6, ERF (Homo sapiens, UniProt P50548 1-548)
T6 sequence: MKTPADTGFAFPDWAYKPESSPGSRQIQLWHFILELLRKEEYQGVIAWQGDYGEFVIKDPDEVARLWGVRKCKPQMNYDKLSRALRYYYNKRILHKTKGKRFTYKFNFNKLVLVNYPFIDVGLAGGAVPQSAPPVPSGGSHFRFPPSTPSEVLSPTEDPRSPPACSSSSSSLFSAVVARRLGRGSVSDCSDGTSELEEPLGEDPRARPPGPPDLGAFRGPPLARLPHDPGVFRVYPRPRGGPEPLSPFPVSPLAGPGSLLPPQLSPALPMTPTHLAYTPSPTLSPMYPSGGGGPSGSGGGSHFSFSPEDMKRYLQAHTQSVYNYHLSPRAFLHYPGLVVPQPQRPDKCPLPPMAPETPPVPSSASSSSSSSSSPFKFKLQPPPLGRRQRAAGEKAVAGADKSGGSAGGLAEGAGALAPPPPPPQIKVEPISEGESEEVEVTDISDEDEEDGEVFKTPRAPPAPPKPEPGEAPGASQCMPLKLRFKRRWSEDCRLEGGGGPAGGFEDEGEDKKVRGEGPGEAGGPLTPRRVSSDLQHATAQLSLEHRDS
Summary of the method: as §1

ETV3L = biological target: T7, ETV3L (Homo sapiens, UniProt Q6ZN32 1-361)
T7 sequence: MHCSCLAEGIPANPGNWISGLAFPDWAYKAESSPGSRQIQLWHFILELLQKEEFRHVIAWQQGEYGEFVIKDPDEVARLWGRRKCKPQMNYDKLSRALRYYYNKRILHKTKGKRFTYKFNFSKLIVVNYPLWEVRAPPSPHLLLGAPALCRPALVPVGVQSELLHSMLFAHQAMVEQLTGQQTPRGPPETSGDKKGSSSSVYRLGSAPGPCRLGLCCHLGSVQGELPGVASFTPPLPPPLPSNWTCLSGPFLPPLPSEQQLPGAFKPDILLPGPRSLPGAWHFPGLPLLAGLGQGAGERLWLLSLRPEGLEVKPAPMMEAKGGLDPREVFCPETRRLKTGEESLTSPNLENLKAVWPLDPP
Summary of the method: as §1

ETS2 = biological target: T8, ETS2 (Homo sapiens, UniProt P15036 1-469)
T8 sequence: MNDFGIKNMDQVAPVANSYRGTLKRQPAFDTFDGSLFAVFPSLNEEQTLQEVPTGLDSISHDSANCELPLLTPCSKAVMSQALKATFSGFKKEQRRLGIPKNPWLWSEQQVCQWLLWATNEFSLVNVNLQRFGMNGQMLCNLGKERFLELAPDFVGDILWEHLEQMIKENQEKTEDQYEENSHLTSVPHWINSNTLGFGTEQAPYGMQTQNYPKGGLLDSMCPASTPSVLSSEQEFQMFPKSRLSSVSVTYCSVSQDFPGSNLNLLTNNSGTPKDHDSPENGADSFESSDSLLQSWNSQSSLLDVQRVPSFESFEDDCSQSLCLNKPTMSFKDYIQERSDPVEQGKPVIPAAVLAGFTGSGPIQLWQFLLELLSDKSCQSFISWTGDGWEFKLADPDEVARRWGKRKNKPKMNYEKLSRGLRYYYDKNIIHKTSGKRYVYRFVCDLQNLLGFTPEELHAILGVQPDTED
Summary of the method: as §1

ETV7 = biological target: T9, ETV7 (Homo sapiens, UniProt Q9Y603 1-341)
T9 sequence: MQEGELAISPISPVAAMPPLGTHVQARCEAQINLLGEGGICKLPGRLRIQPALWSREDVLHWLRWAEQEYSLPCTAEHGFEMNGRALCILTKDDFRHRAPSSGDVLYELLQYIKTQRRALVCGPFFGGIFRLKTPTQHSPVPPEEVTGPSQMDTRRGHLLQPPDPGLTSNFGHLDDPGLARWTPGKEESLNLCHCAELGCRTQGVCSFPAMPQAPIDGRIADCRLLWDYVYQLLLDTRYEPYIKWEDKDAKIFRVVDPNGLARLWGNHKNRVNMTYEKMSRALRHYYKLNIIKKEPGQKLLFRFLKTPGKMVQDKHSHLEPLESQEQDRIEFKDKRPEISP
Summary of the method: as §1

ELF5 = biological target: T10, ELF5 (Homo sapiens, UniProt Q9UKW6-2 1-255)
T10 sequence: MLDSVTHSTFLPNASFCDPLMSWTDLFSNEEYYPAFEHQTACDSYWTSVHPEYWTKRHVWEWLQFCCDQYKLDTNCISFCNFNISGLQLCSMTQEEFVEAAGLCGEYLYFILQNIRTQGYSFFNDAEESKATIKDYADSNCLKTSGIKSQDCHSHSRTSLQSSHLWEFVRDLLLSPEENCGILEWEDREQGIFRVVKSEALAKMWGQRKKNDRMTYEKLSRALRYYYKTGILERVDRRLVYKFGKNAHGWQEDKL
Summary of the method: as §1

ETV3 = biological target: T11, ETV3 (Homo sapiens, UniProt P41162-2 1-143)
T11 sequence: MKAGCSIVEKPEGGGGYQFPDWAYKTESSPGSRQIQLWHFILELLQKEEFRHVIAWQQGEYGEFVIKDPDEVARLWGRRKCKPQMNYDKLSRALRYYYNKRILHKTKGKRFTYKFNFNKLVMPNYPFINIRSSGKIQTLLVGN
Summary of the method: as §1

ETV6 = ETV6 (Homo sapiens, UniProt P41212 1-452)
Summary of the method: as §1

SPDEF = biological target: T12, SPDEF (Homo sapiens, UniProt O95238 1-335)
T12 sequence: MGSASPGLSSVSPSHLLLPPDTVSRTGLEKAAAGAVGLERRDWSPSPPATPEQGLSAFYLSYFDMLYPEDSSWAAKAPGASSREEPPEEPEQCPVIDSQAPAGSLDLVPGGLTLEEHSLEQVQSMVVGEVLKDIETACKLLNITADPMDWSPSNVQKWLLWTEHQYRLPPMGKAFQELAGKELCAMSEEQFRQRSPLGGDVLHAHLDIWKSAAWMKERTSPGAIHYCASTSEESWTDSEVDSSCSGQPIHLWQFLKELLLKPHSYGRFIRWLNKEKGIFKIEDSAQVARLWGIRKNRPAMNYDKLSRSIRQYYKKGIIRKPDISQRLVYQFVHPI
Summary of the method: as §1

Chain of ETV1 (P50549 whole entry): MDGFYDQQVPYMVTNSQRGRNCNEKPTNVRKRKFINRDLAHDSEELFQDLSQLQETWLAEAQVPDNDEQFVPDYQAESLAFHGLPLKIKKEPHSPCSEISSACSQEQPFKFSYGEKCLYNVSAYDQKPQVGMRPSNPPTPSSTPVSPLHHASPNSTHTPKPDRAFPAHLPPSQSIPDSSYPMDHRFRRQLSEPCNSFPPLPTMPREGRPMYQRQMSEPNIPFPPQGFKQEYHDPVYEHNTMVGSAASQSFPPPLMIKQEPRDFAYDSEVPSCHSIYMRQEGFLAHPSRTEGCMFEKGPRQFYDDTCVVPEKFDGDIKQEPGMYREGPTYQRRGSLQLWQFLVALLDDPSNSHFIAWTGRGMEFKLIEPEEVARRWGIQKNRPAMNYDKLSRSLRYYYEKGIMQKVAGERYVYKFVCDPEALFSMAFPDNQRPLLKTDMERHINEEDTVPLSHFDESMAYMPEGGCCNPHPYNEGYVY
Chain of ELF4 (Q99607 whole entry): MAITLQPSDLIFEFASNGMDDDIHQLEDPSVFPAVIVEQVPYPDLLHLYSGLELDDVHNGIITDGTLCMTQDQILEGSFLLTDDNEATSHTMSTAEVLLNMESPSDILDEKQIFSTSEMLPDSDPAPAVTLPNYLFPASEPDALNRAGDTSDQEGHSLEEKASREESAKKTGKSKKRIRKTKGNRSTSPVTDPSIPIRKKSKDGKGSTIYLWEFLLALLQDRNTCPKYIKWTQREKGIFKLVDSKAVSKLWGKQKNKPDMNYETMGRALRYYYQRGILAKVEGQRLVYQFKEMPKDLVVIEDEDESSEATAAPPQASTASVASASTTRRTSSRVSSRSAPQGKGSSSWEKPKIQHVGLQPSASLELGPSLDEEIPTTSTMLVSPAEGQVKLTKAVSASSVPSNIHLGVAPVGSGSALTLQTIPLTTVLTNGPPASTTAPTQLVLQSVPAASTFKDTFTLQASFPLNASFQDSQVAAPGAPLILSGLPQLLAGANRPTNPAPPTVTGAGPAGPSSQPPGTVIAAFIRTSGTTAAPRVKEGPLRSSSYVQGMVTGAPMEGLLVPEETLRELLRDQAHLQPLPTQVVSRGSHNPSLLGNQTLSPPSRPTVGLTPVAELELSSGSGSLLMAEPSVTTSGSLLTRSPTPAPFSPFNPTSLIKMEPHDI
Chain of ETV6 (P41212 whole entry): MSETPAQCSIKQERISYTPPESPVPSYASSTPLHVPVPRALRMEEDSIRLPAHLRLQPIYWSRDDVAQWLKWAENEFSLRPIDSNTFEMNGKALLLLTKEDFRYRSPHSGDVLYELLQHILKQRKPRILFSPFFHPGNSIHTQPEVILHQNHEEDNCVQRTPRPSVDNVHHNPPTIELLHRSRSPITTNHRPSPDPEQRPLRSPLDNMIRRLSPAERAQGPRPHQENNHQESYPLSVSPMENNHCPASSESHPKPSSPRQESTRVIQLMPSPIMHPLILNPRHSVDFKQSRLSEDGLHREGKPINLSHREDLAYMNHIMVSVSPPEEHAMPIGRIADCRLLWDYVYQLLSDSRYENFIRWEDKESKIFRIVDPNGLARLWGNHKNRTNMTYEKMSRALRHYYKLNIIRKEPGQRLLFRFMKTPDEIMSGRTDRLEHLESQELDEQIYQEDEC
Chain of ETV5 (P41161 whole entry): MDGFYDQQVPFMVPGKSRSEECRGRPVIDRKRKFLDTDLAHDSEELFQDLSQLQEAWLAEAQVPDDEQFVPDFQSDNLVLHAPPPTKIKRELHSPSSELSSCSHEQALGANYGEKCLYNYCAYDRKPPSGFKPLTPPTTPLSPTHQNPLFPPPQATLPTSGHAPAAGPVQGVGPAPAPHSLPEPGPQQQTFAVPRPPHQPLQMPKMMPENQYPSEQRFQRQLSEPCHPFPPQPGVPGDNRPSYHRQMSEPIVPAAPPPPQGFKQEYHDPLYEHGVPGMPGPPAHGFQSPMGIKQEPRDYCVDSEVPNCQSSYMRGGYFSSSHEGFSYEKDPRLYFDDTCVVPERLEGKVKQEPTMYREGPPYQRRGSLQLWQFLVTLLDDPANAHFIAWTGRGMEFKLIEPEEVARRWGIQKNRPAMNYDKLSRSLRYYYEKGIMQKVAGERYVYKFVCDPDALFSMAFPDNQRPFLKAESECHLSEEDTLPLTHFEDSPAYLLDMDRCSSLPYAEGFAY

Row | Sequence | binding signal (FEV) | binding signal (ETV5) | binding signal (SPIC) | binding signal (ELF4) | binding signal (ELK4) | binding signal (ETV2) | binding signal (ELF3) | binding signal (ETV1) | binding signal (ERF) | binding signal (ETV3L) | binding signal (ETS2) | binding signal (ETV7) | binding signal (ELF5) | binding signal (ETV3) | binding signal (ETV6) | binding signal (SPDEF)
1 | CATTCA | 1.01 fold enrichment (6-mer frequency, TF over GST control) | 1.12 fold enrichment (6-mer frequency, TF over GST control) | 1.01 fold enrichment (6-mer frequency, TF over GST control) | 1.11 fold enrichment (6-mer frequency, TF over GST control) | 1.09 fold enrichment (6-mer frequency, TF over GST control) | 1.03 fold enrichment (6-mer frequency, TF over GST control) | 1.06 fold enrichment (6-mer frequency, TF over GST control) | 1.15 fold enrichment (6-mer frequency, TF over GST control) | 1.11 fold enrichment (6-mer frequency, TF over GST control) | 1.08 fold enrichment (6-mer frequency, TF over GST control) | 1.01 fold enrichment (6-mer frequency, TF over GST control) | 1.09 fold enrichment (6-mer frequency, TF over GST control) | 1.02 fold enrichment (6-mer frequency, TF over GST control) | 1.11 fold enrichment (6-mer frequency, TF over GST control) | 1.09 fold enrichment (6-mer frequency, TF over GST control) | 
2 | GTATCA | 1.04 fold enrichment (6-mer frequency, TF over GST control) | 1.01 fold enrichment (6-mer frequency, TF over GST control) | 1.03 fold enrichment (6-mer frequency, TF over GST control) | 1.05 fold enrichment (6-mer frequency, TF over GST control) | 1.12 fold enrichment (6-mer frequency, TF over GST control) | 1.12 fold enrichment (6-mer frequency, TF over GST control) | 1.17 fold enrichment (6-mer frequency, TF over GST control) | 1.05 fold enrichment (6-mer frequency, TF over GST control) |  | 1.09 fold enrichment (6-mer frequency, TF over GST control) | 1.05 fold enrichment (6-mer frequency, TF over GST control) | 1.04 fold enrichment (6-mer frequency, TF over GST control) | 1.03 fold enrichment (6-mer frequency, TF over GST control) | 1.09 fold enrichment (6-mer frequency, TF over GST control) | 1.01 fold enrichment (6-mer frequency, TF over GST control) | 1.08 fold enrichment (6-mer frequency, TF over GST control)
